Laboratory results taken from PubChem BioAssay (Tox21).
The source made the active and inactive calls. A call without a number means that no potency is given here. The call rests on the fitted dose curve; in most records, active means well fitted activation curve with a large enough effect in the repeat runs; inconclusive means weak or mixed curves; inactive means flat fitted curve, though single readings scatter. Peptide text beside a SMILES is read from it.

The compounds below were run against KiSS-1 receptor (Homo sapiens) (UniProt Q969F8) (assay: Human kisspeptin (KISS1R) small molecule agonists, calcium flux assay in KISS1R-HEK293 cells (AID 1920064)). Settings: KISS1R-HEK293, calcium flux fluorescence, agonist; series mostly up to 76.8 µM.
Chain of KiSS-1 receptor (Homo sapiens) (Q969F8 whole entry, looked up): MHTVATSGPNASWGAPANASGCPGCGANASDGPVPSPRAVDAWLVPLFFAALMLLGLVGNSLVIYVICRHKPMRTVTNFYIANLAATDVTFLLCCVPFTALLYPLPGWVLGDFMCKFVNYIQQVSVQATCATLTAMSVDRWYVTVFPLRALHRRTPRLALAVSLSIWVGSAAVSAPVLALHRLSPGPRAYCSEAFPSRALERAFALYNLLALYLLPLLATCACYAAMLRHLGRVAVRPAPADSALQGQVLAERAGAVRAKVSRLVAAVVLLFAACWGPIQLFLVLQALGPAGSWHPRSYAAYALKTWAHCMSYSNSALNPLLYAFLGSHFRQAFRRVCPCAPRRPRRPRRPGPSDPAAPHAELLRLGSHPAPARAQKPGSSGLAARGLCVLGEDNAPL
Description: National Center for Advancing Translational Sciences [NCATS]
Division of Preclinical Innovation [DPI]
U.S. Environmental Protection Agency [EPA]
National Institutes of Environmental Health Sciences [NIEHS]
National Toxicology Program [NTP]
U.S. Food and Drug Administration [FDA]
Kisspeptin and its receptor KISS1R play key roles in mammalian reproduction due to their involvement in the onset of puberty and control of the hypothalamic-pituitary-gonadal axis such as regulates GnRH release from the hypothalamus. The kisspeptin/KISS1R system also plays a direct role in peripheral organs (including the ovary, testis, uterus, and placenta) and is implicated in reproductive diseases such as miscarriage and polycystic ovary syndrome (PCOS). Abnormal KISS1R activity is associated with abnormal puberty, infertility, endometriosis, and hormone-dependent tumors. The KISS1 receptor (KISS1R, also called GPR54), a G-protein-coupled receptor (GPCR), acts (through phospholipase C) to increase intracellular inositol trisphosphate and then release intracellular calcium stores. Cell-based KISS1R-HEK293 assay is using HEK293 cells that have been genetically engineered to express the human KISS1R, which activity can be measured by calcium signaling. A compound/drug can activate (agonist) KISS1R that can be monitored by levels of intracellular calcium.
KISS1R-HEK293 cells developed by Codex Corp contain human KISS1R gene, which was stably integrated into HEK 293 cells. The compound activation can be detected by fluorescence intensity via calcium flux assay. This cell line has been used to screen the Tox21 10K compound library to identify agonists of KISS1R.
KISS1R-Hek293 cells were dispensed at 1500 cells/4uL/well in 1536-well black wall/clear bottom plates using a multidrop dispenser. After the assay plates were incubated at a 37 C/5% CO2 incubator for 18 hours, 4 microL of Calcium Dye Solution was added to each well. The plates were incubated at 37 C for 1 hour. And then 23 nL of compounds dissolved in DMSO, positive controls, or DMSO only was transferred to the assay plate by a pin tool station. The fluorescence intensity in the plates was measured using FDSS 7000EX kinetic plate reader with a filter set of Ex/Em=480/540 for 3 min at 1 sec intervals. Each test compound was measured at 15 concentrations and in triplicates.
For `COC(=O)[C@H](Cc1ccccc1)NC(=O)[C@@H](N)CC(=O)O` (H-Asp-Phe-OMe), the Potency was “inactive”. With `CC1(C)NC(=O)N(c2ccc([N+](=O)[O-])c(C(F)(F)F)c2)C1=O` the Potency was “inactive”. `COc1cc(C=O)ccc1O` was tested, and the Potency was “inactive”. `CC(C)CC(=O)CC(C)C` was tested, and the Potency was “inactive”. In the case of `O=C1O[C@H](CO)[C@@H](O)[C@H](O)[C@H]1O`, the Potency is reported as “inactive”. In the case of `O=C(OCc1ccccc1)c1ccc(O)cc1`, the Potency is reported as “inactive”. `Cc1ccc(C(=O)O)o1` was tested, and the Potency was “inactive”. In the case of `CC(C)=CCC/C(C)=C/CO`, the Potency is reported as “inactive”. With `C[C@]12C[C@H](O)[C@H]3[C@@H](CCC4=CC(=O)CC[C@@]43C)[C@@H]1CC[C@@H]2C(=O)CO` the Potency was “inactive”. With `CC(=O)Nc1cccc(O)c1` the Potency was “inactive”. For `C=C(C)C(=O)OCCC[Si](OC)(OC)OC`, the Potency was “inactive”. With `CCCNC(=O)NS(=O)(=O)c1ccc(Cl)cc1` the Potency was “inactive”. `CC(C)(CO)CO` was tested, and the Potency was “inactive”. With `COc1c(Cl)c(Cl)c(Cl)c(Cl)c1Cl` the Potency was “inactive”. For `Cc1ccc(N)c([N+](=O)[O-])c1`, the Potency was “inactive”. With `C=C(C)CC(C)(C)C` the Potency was “inactive”. For `CCCCOC(=O)CC(CC(=O)OCCCC)(OC(C)=O)C(=O)OCCCC`, the Potency was “inactive”. With `C[C@](N)(Cc1ccc(O)c(O)c1)C(=O)O` the Potency was “inactive”. For `CC(=O)Oc1ccc(C)cc1`, the Potency was “inactive”. `CCCCN(CCCC)CCCC` was tested, and the Potency was “inactive”. `C=C(C)C(=O)OCCOC(=O)C(=C)C` was tested, and the Potency was “inactive”. `CC12CCC(CC1)C(C)(C)O2` was tested, and the Potency was “inactive”. `OC[C@@H](O)[C@@H](O[C@@H]1O[C@H](CO)[C@H](O)[C@H](O)[C@H]1O)[C@H](O)[C@@H](O)CO` was tested, and the Potency was “inactive”. In the case of `O=C(OCC1CCC2OC2C1)C1CCC2OC2C1` (stereo not given), the Potency is reported as “inactive”. For `CC(O)CC(C)(C)O` (stereo not given), the Potency was “inactive”. With `Cc1c(C(N)=O)cc([N+](=O)[O-])cc1[N+](=O)[O-]` the Potency was “inactive”. In the case of `C[N+](C)(C)CCCCCC[N+](C)(C)C`, the Potency is reported as “inactive”. With `O=c1[nH]nnc2ccccc12` the Potency was “inactive”. In the case of `Clc1ccccn1`, the Potency is reported as “inactive”. For `COc1ccc(C(Cl)=C(c2ccc(OC)cc2)c2ccc(OC)cc2)cc1`, the Potency was “inactive”. In the case of `c1cnc2c(c1)ccc1cccnc12`, the Potency is reported as “inactive”. For `CC(=O)c1nccs1`, the Potency was “inactive”. With `COC(=O)c1ccccc1O` the Potency was “inactive”. In the case of `COc1cc(O)c(C(=O)c2ccccc2)cc1S(=O)(=O)O`, the Potency is reported as “inactive”. With `Cc1ccc(C)c(O)c1` the Potency was “inactive”. In the case of `Cc1ccc(C)c(S(=O)(=O)O)c1`, the Potency is reported as “inactive”. For `CCCCCCCCCCCCCCCC(=O)O`, the Potency was “inactive”. `CCn1c2ccccc2c2cc(N)ccc21` was tested, and the Potency was “inactive”. In the case of `Fc1ccc(Br)cc1`, the Potency is reported as “inactive”. With `COc1ccc2[nH]cc(CCNC(C)=O)c2c1` the Potency was “inactive”.
